Assay outcomes from PubChem.
SW480 rerep – inducers of DNA re-replication in SW480 colon cancer cells | 340,000 compounds, 1.8% hits | SW480 DNA re-replication, Hoechst DNA content imaging, 48 h | Potency, µM (titrated, usually from 46.1 µM), without a hit: at the top dose re-replication activation, usual class: activators; also: potency is read from the fitted curve at half-maximal effect; % of control where 0% means no effect; nearly all actives have a fitted effect of over 55% in size
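First, 250 cells per well were seeded. Next, compound or vehicle (23 nL) was pinned in, plates sat 48 hr at 37 C. Finally Hoechst was added for 40 min before fluorescence scanning.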
IL1B secr inh – blocks inflammasome-driven IL-1 beta release | activity change, % at 57.5 µM | THP-1 LPS/ATP IL-1B secretion, AlphaLISA, 16 h; active compounds read low | 360,000 compounds, 4.7% hits | AID 743279; in the data active = activity change below about -50%; inconclusive = mostly about -30% to -49%; also: % is scaled to controls: 0 for no effect and ±100 for the full control effect
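Secreted IL-1B measured by AlphaLISA bead assay after 16 h compound exposure of THP-1 cells; compounds (final up to 57.5 uM) added 1 h before LPS (250 ng/mL) and ATP (1.25 mM) stimulation; lower signal means less secretion.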
MCF10A rerep – inducers of DNA re-replication in MCF 10A breast cells. MCF 10A DNA re-replication, Hoechst nuclear intensity, 48 h. 350,000 compounds, 2.9% hits. Potency, µM (highest dose often 46.1 µM), for the others: at the highest dose activity, positive = re-replication, usual class: activators; also: potency is read from the fitted curve at half-maximal effect; % of control where 0% means no effect; nearly all actives have a fitted effect of over 50% in size
KB-3-1 tox – kills parental KB-3-1 adenocarcinoma cells; Potency, µM (doses to about 46.1 µM), hits mostly cytotoxic; 400,000 compounds, 1.4% hits; KB-3-1 viability, CellTiter-Glo ATP luminescence, 72 h; also: potency is read from the fitted curve at half-maximal effect; % is scaled to controls: 0 for no effect and ±100 for the full control effect; nearly all actives have a fitted effect of over 60% in size
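72 h, 37 °C compound treatment of KB-3-1 parental cells; CellTiter-Glo added, 10 min, luminescence read. Data corrected against DMSO-only plates and normalized before curve fitting.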
KB-V1 MDR tox – kills drug-selected multidrug resistant KB-V1 cells; KB-V1 MDR cells viability, CellTiter-Glo, 72 h; Potency, µM (doses to about 46.1 µM), hits mostly cytotoxic; 400,000 compounds, 3.4% hits; AID 1347076; also: potency is read from the fitted curve at half-maximal effect; % is scaled to controls: 0 for no effect and ±100 for the full control effect; nearly all actives have a fitted effect of over 60% in size
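Cells of the MDR subline KB-V1 are plated, dosed with compound at multiple concentrations, and incubated 72 h at 37 degrees C; CellTiter-Glo is then added and luminescence read after 10 min.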
* = called active by the depositor. In the library only some 9.9% were active in any assay of this set; here they are far more common. Unless noted, calls follow the shape of the dose curve; as a rule, active = well fitted curve in the direction sought with a large enough effect; inconclusive = small, poorly fitted or top-dose-only effect, or another doubt; inactive = no such curve, though single readings can be large; an effect the other way counts as inactive or inconclusive.

What do the screens show for `Cc1ccc(C)c(Nc2nc(-c3ccccc3)c3cc(Br)ccc3n2)c1`?
KB-3-1 tox: inactive; KB-V1 MDR tox: inactive

How did O=C(/C=C/c1cccc(F)c1)OCC(=O)N1CCCC1 do in these assays?
SW480 rerep: 8.2µM*; IL1B secr inh: -12; MCF10A rerep: inconclusive; KB-3-1 tox: inactive; KB-V1 MDR tox: inactive

Results for C=CCN(C(=O)C1CC(=O)N(C2CCCC2)C1)c1nc(-c2ccc(S(C)(=O)=O)cc2)cs1 (centres undefined) ?
SW480 rerep: -9%; IL1B secr inh: 0; MCF10A rerep: 18%; KB-3-1 tox: 18µM*; KB-V1 MDR tox: 2.9µM*

Results for COC(=O)c1[nH]c2ccc(F)cc2c1NS(=O)(=O)c1ccc(F)c(C)c1 ?
SW480 rerep: -107%; IL1B secr inh: -18; MCF10A rerep: inconclusive; KB-3-1 tox: inconclusive; KB-V1 MDR tox: 16µM*

Results for Nc1nnnn1CC(=O)N/N=C/c1ccccn1 ?
SW480 rerep: -36%; IL1B secr inh: -2; MCF10A rerep: inconclusive; KB-3-1 tox: inactive; KB-V1 MDR tox: inactive

How did CCc1ccccc1Nc1nn2c(=O)c3ccc(C(=O)NCc4ccc(C)cc4)cc3nc2s1 do in these assays?
KB-3-1 tox: 2.9µM*; KB-V1 MDR tox: inactive

How did CC(Sc1nnc(COc2ccc(Cl)cc2)o1)C(=O)Nc1ccc(N2CCOCC2)cc1 (centres undefined) do in these assays?
SW480 rerep: 47%; IL1B secr inh: -10; MCF10A rerep: -3%; KB-3-1 tox: inactive; KB-V1 MDR tox: inactive

What do the screens show for `COc1ccccc1NC(=O)N(Cc1cc2cc(OC)c(OC)cc2[nH]c1=O)CC1CCCO1` (centres undefined)?
SW480 rerep: 13%; IL1B secr inh: inconclusive; MCF10A rerep: inconclusive; KB-3-1 tox: inactive; KB-V1 MDR tox: inactive

Results for COc1ccc(-n2c(-c3ccccc3)cc3c2CCCC3=O)cc1 ?
SW480 rerep: 3%; IL1B secr inh: 26; MCF10A rerep: inconclusive; KB-3-1 tox: inconclusive; KB-V1 MDR tox: 12µM*

Results for COc1ccc(OC)c(S(=O)(=O)NC2CC(=O)N(c3cccc(F)c3)C2)c1 (centres undefined) ?
SW480 rerep: 6.5µM*; IL1B secr inh: 0; MCF10A rerep: -13%; KB-3-1 tox: inactive; KB-V1 MDR tox: inactive

What do the screens show for `COc1ccc(-c2nc(C)c(CCNS(=O)(=O)c3cc(Cl)ccc3Cl)s2)cc1`?
KB-3-1 tox: 15µM*; KB-V1 MDR tox: 21µM*

Results for NC(=O)c1ncn([C@@H]2O[C@H](CNCc3cccc(OC4CCCC4)c3)[C@@H](O)[C@H]2O)n1 ?
SW480 rerep: inconclusive; IL1B secr inh: -1; MCF10A rerep: 7%; KB-3-1 tox: inactive; KB-V1 MDR tox: inconclusive

What do the screens show for `N#CC1=C(SCC(N)=O)NC2=C(C(=O)c3ccccc32)C1c1ccc(Cl)cc1` (centres undefined)?
SW480 rerep: 16%; IL1B secr inh: -52*; MCF10A rerep: inconclusive; KB-3-1 tox: inconclusive; KB-V1 MDR tox: inconclusive

Results for Cc1ccc(C2=Nc3ccccc3N(CC(=O)Nc3ccccc3F)C(=O)C2)cc1C ?
KB-3-1 tox: inactive; KB-V1 MDR tox: inconclusive

Results for Oc1ccccc1CN(Cc1ccco1)CC(O)COCc1ccc(Cl)cc1 (centres undefined) ?
SW480 rerep: 18%; IL1B secr inh: -99*; MCF10A rerep: inconclusive; KB-3-1 tox: inactive; KB-V1 MDR tox: inconclusive

What do the screens show for `O=C(NCCCN1CCCC1=O)c1cc(S(=O)(=O)N2CCOCC2)c(Cl)cc1Cl`?
SW480 rerep: 4.6µM*; IL1B secr inh: 5; MCF10A rerep: -1%; KB-3-1 tox: inactive; KB-V1 MDR tox: inactive

Results for Cc1ccc(S(=O)(=O)N2CCC(=O)N(C(COCc3cccc(C(F)(F)F)c3)Cc3ccccc3)CC2)cc1 (centres undefined) ?
SW480 rerep: 1%; IL1B secr inh: 33; MCF10A rerep: inconclusive; KB-3-1 tox: inactive; KB-V1 MDR tox: inactive

Results for CC(=O)OCCc1[nH]c2ccccc2c1C ?
SW480 rerep: -5%; IL1B secr inh: 15; MCF10A rerep: 14%; KB-3-1 tox: inactive; KB-V1 MDR tox: inactive

What do the screens show for `CN(Cc1ccccc1)C(=O)c1[nH]cnc1C(=O)Nc1ccc(Cl)cc1`?
SW480 rerep: 0%; IL1B secr inh: -28; MCF10A rerep: -5%; KB-3-1 tox: inconclusive; KB-V1 MDR tox: inconclusive

What do the screens show for `O=C(O)CSc1ncccc1C(=O)O`?
SW480 rerep: 6%; IL1B secr inh: 41; MCF10A rerep: 9.2µM*; KB-3-1 tox: inactive; KB-V1 MDR tox: inactive

How did COc1ccc(/C=N/NC(=O)Nc2nonc2N)cc1 do in these assays?
SW480 rerep: 3%; IL1B secr inh: -8; MCF10A rerep: 1%; KB-3-1 tox: inactive; KB-V1 MDR tox: inactive

What do the screens show for `O=C(c1[nH]c(C(F)(F)F)nc1-c1ccccc1)N1CCN(c2ncccc2C(F)(F)F)CC1`?
IL1B secr inh: 23; KB-3-1 tox: inconclusive; KB-V1 MDR tox: inconclusive

Results for Cc1ccc2[nH]c3c(c2c1)CN(C(=O)CN1CCCc2ccccc21)CC3 ?
SW480 rerep: inconclusive; IL1B secr inh: -10; MCF10A rerep: 23µM*; KB-3-1 tox: inactive; KB-V1 MDR tox: inactive

Results for CCCOP(=O)(c1ccc(N(C)C)cc1)C(Nc1ccccc1)c1ccc(C)cc1 (centres undefined) ?
SW480 rerep: 9%; IL1B secr inh: -4; MCF10A rerep: inconclusive; KB-3-1 tox: inactive; KB-V1 MDR tox: 21µM*

How did O=C(/C=C/[C@H]1O[C@@H](n2ccc(=O)[nH]c2=O)[C@H](O)[C@@H]1O)NC1CCN(Cc2ccccc2)C1 (some centres undefined) do in these assays?
IL1B secr inh: 18; KB-3-1 tox: inactive; KB-V1 MDR tox: inactive

How did CCOc1ccccc1CNC(=O)CCNC(=O)Cn1ccc2ccccc2c1=O do in these assays?
SW480 rerep: -4%; IL1B secr inh: -6; MCF10A rerep: 0%; KB-3-1 tox: inactive; KB-V1 MDR tox: inactive

How did CCn1c(CN2CCC(C)CC2)nc2cc(NC(=O)COc3ccc([N+](=O)[O-])cc3)ccc21 do in these assays?
KB-3-1 tox: inactive; KB-V1 MDR tox: inactive

How did O=C1c2ccccc2C(=O)c2c(/C=C/N3CCCCC3)ccnc21 do in these assays?
SW480 rerep: 21µM*; IL1B secr inh: -107*; MCF10A rerep: inconclusive; KB-3-1 tox: 7.3µM*; KB-V1 MDR tox: 2.3µM*

What do the screens show for `Cn1c(=O)c2c(nc(N3CCc4ccccc4C3)n2C)n(C)c1=O`?
SW480 rerep: -25%; IL1B secr inh: 69; MCF10A rerep: -4%; KB-3-1 tox: inactive; KB-V1 MDR tox: inconclusive
